Assay outcomes as filed in PubChem.
The list is not random: actives were taken first. Their share in the collection is about 1.8%.
GLP1R inv ag = inverse agonists of human GLP-1 receptor; P43220; HEK293 GLP-1R CRE-luciferase, luminescence, 24 h; GLP-1R form is constitutively active; Potency, µM (top dose mostly 38.3 µM), without a hit: at the highest dose activity change, negative = inhibition, usual class: inhibitors; hit rate 1.6% among 410,000; note: potency is the fitted concentration of half-maximal effect; % is set by controls: 0 for no effect and ±100 for the full control effect; nearly all actives have a fitted effect of over 55% in size
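GLP-1R inverse agonism mode: basal reporter luminescence in engineered HEK293 cells measured after one day of compound exposure at 37 deg C, with a 12 min room-temperature detection step.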
GLP1R cytotox = cytotoxicity in counter-screen for GLP-1R inverse agonists; HEK293 cAMP-luciferase reporter cells, luminescence, 24 h; hit rate 0.13% among 410,000; Potency, µM (top dose mostly 38.3 µM), inactives show top-dose activity change, negative = inhibition, most hits filed as inhibitors; AID 624418;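 note: loss of luciferase light is scored as toxicity; potency is the fitted concentration of half-maximal effect; % is set by controls: 0 for no effect and ±100 for the full control effect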
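To flag toxic compounds, the library was rerun on cells for 24 hr at 37 deg C and 5% CO2. Viability-linked luminescence was captured 12 min after adding luciferase detection reagent.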
TSHR antag = antagonists of human thyroid stimulating hormone receptor; P16473; TSHR-expressing cells, TSH-stimulated cAMP HTRF, 2 h; stronger effect = lower value; activity change, negative = inhibition, % at 11.5 µM; hit rate 0.2% among 330,000;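 active = activity change below a set negative limit, meaning inhibition stronger than a set level, cut at about -70% in these data; inconclusive = activity change between two set negative limits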; note: % is set by controls: 0 for no effect and ±100 for the full control effect
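Inhibition of cAMP made by TSHR-expressing cells under TSH stimulation (4nM final, EC80; 2 h, 37 deg C) is quantified with a one-step lysis HTRF kit, anti-cAMP cryptate versus cAMP-d2.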
PTHR1 ag = PTHR1 (human) receptor agonism; Potency, µM (highest dose often 115 µM), inactives show top-dose activation, hits mostly activators; HEK293 GP2 PTHR1 cells, GloSensor cAMP luminescence, 1 h; Q03431; hit rate 0.075% among 410,000; note: potency is the fitted concentration of half-maximal effect; nearly all actives have a fitted effect of over 55% in size
Target sequence (Q03431 whole entry, looked up): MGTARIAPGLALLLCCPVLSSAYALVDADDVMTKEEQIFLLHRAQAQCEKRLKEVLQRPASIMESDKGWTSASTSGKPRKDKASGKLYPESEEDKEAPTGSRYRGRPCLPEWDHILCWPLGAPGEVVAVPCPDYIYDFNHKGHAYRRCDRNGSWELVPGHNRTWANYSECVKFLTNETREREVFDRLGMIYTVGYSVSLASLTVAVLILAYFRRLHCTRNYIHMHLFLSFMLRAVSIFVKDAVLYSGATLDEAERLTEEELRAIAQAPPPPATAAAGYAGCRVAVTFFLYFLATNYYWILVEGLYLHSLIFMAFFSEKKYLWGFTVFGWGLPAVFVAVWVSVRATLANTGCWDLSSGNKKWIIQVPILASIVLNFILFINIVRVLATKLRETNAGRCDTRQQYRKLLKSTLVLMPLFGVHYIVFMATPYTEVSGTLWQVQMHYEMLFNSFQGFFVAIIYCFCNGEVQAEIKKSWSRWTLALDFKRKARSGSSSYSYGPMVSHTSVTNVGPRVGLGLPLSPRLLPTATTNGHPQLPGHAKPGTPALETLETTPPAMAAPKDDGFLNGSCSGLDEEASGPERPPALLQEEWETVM
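HEK-293-derived GP2 cells expressing PTHR1 and a GloSensor cAMP reporter, 3,000/well, plated overnight, given luciferin plus IBMX (each 0.5 mM as added) for 1 h at 37 °C, then compound for 1 h at 37 °C. Luminescence was read after 15 min at room temperature.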
GLP-1R agonist = agonists of human GLP-1 receptor; P43220; HEK293 GLP-1R CRE-luciferase, luminescence, 4-6 h; cells express a hypersensitive GLP-1R form; Potency, µM (highest dose often 45.6 µM), for the others: at the highest dose activation, hits mostly activators; hit rate 0.007% among 380,000; note: potency is the fitted concentration of half-maximal effect; % of control where 0% means no effect
An asterisk follows results filed as active; i = inactive; ? = inconclusive; · = no result shown; [ ] = dose if it differs, or a comment. Unless noted, calls come from the whole dose curve; as a rule, active = well fitted curve in the direction sought with a large enough effect; inconclusive = small, poorly fitted or top-dose-only effect, or another doubt; inactive = no such curve, though single readings can be large; an effect the other way counts as inactive or inconclusive.

SMILES | GLP1R inv ag | GLP1R cytotox | TSHR antag | PTHR1 ag | GLP-1R agonist
COc1ccccc1OCc1ccc(C(=O)Nc2ccc(C)c(C)c2)o1 | 1.2% | 2.9% | · | -34.9% | ·
COc1cc2nc(NCCc3ccc(Cl)cc3)n3nc(-c4ccccc4)nc3c2cc1OC | 14.0% | 1.6% | · | 0.4% | ·
Cc1cc(C(=O)N/N=C/c2ccc(OCc3ccccc3)cc2)c(C)o1 | 11.2µM* | -20.6% | -3.2 | -12.3% | 14.9%
COc1ccc(CCn2c(C3CCCCC3)nc3c(c(=O)c4ccccc4n3C)c2=O)cc1 | ? | 5.01µM* | -8.0 | -28.5% | 8.1%
O=C(NCc1ccccc1)c1ccc2c(c1)N(Cc1ccc(F)cc1)CCS2 | 5.62µM* | -1.5% | · | -9.0% | ·
O=C(Nc1cccc(O)c1)c1cc(-c2ccc3c(c2)OCO3)on1 | 10µM* | -9.4% | 26.5 | -92.4% | -6.9%
COc1cc(Cl)c(C)cc1NC(=O)c1nn(C)c2c1CSc1ccccc1-2 | 3.1% | -18.7% | · | 3.4% | ·
CCOC(=O)c1cccc(NC(=O)CSc2cc(=O)n(C)c3ccccc23)c1 | 16.0% | 5.3% | · | -16.9% | ·
O=C(/C=C\Nc1ccc2c(c1)OCO2)c1cccs1 | 2.24µM* | -4.5% | -4.6 | -46.3% | -1.8%
O=C(Nc1cccc(S(=O)(=O)N2CCCCCC2)c1)C1CCN(C(=O)c2ccc(Cl)cc2)CC1 | 8.91µM* | -15.4% | -4.7 | -26.2% | 12.6%
Cc1cccc2nc(-c3ccco3)c(Nc3ccc4c(c3)OCO4)n12 | 8.91µM* | -24.4% | -6.5 | -20.9% | 10.8%
CCOC(=O)c1cc(-c2ccccc2)n(-c2cccc(C(=O)N(C)c3ccc(C)cc3)c2)c1C | ? | -6.1% | · | i | ·
Cc1c(C(=O)N(Cc2cccc(Br)c2)C2CCS(=O)(=O)C2)oc2ccc(F)cc12 (centres undefined) | 22.4µM* | -12.3% | -6.2 | -1.7% | -2.7%
CCN(CC)P(=O)(Nc1cccc(C(F)(F)F)c1)c1ccc(N(C)C)cc1NC(=O)c1ccco1 (centres undefined) | 2.51µM* | -8.4% | 8.0 | 3.5% | -5.4%
CO[C@H]1/C=C/O[C@@]2(C)Oc3c(C)c(O)c4c(O)c(c(/C=N\N5CCN(C6CCCC6)CC5)c(O)c4c3C2=O)NC(=O)/C(C)=C\C=C\[C@H](C)[C@H](O)[C@@H](C)[C@@H](O)[C@@H](C)[C@H](OC(C)=O)[C@@H]1C | · | · | · | · | 0.0%
COc1ccccc1NC(=O)Cn1c(=O)n(Cc2ccc3c(c2)OCO3)c(=O)c2oc3ccccc3c21 | -4.0% | -1.0% | · | 17.3% | ·
CCOC(=O)c1cc(-c2ccccc2)sc1NC(=O)C(C)C | -26.0% | 4.4% | 13.7 | -44.3% | 6.6%
CC1CCN(c2ccc(C(=O)Nc3ccc4c(c3)OCO4)cc2[N+](=O)[O-])CC1 | 6.31µM* | -25.0% | -17.7 | -35.9% | 0.7%
O=C(CS(=O)(=O)c1cccc2nsnc12)N1CCN(c2ccc(F)cc2)CC1 | -0.3% | -5.7% | · | -51.5% | 10.5%
Fc1ccccc1C1c2[nH]c3ccccc3c2CCN1Cc1ccoc1 (centres undefined) | 8.91µM* | 3.8% | 8.1 | -7.7% | 8.8%
CCOc1ccc2oc(C(=O)NC3CC(C)(C)NC(C)(C)C3)c(C)c2c1 | 10µM* | 1.3% | 18.7 | i | -0.8%
CCc1ccc2oc(-c3ccc(NC(=O)c4cccc(Cl)c4Cl)cc3)nc2c1 | -12.3% | 0.7% | · | -42.9% | ·
COc1cc2nc(NCCC(C)C)n3nc(-c4ccccc4)nc3c2cc1OC | -1.4% | -9.7% | · | -35.8% | ·
Cc1cccc(NC(=O)CSc2nc(=O)n(Cc3ccccn3)c3c2CCC3)c1C | 5.1% | -5.3% | · | i | ·
O=C(NCCC1=CCCCC1)c1ccc2c(c1)N(Cc1ccc(Cl)cc1)C(=O)c1ccccc1S2=O (centres undefined) | 16.2% | 0.1% | · | i | 0.7%
SMILES | GLP1R inv ag | GLP1R cytotox | TSHR antag | PTHR1 ag | GLP-1R agonist
O=C(CCc1ccccc1)NC1(Cc2ccccc2)CCN(CCc2cccs2)C1=O (centres undefined) | 10µM* | 12.1% | -11.6 | i | 19.3%
CC(C)(CO)NCc1c(OCc2ccc(Cl)cc2)ccc2ccccc12 | 5.62µM* | ? | -1.2 | -8.8% | -0.2%
COc1cc(/C=N/N=C2/C(=O)Nc3ccccc32)ccc1O | 85.8% | ? | -3.7 | i | 5.9%
CC1CC(C)CN(CCCNC(=O)c2cc3c(s2)-c2ccccc2OC3)C1 (centres undefined) | ? | -23.9% | 5.0 | ? | -0.6%
CC(C)CC(N)c1csc(NC(=O)Nc2ccccc2C(C)C)n1 (centres undefined) | 10µM* | ? | · | i | 4.5%
Cc1cccc(/C=N/NC(=O)c2ccccc2OCc2cccc(Br)c2)n1 | 11.2µM* | ? | 2.3 | -22.3% | 17.7%
COc1ccc(/C=N/OCC(=O)NCC(C)C)c(OC)c1 | -5.7% | 0.7% | -4.6 | -11.0% | -0.3%
CCCCCCC(=O)O[C@@H]1CC[C@H]2[C@@H]3CCc4cc(O)ccc4[C@H]3CC[C@]12C | · | · | · | · | 1.2%
CCCSc1ncc(Cl)c(C(=O)NCc2ccc(OC)cc2)n1 | -24.4% | 9.1% | · | -21.5% | ·
CCN(CC)CC(=O)Nc1ccc2c(c1)N(C(=O)CN(CC)CC)c1ccccc1CC2 | 38.6% | 3.98µM* | 10.7 | i | 20.5%
Cc1cc2nc(-c3ccc[nH]c3=O)[nH]c2cc1C | 3.55µM* | 73.9% | 4.8 | -9.8% | 15.9%
Cc1ccc([C@H]2C(C(=O)O)=CC[C@@H](c3ccc(Cl)c(Cl)c3)N2S(=O)(=O)c2ccc(C)cc2)cc1 | 10µM* | -11.2% | -11.4 | -11.5% | -2.0%
Cc1cc(C)c2nc(N3CCC(C(=O)N4CCN(C(=O)c5ccco5)CC4)CC3)sc2c1 | 7.94µM* | -1.8% | -16.1 | -32.7% | 2.3%
COc1ccccc1C(CNC(=O)c1cccc(S(=O)(=O)Nc2ccc(C)cc2)c1)N1CCCC1 (centres undefined) | 5.62µM* | -28.4% | 7.6 | -9.2% | -4.5%
COc1ccc(C(=O)NCC(c2ccco2)N2CCc3ccccc3C2)c(OC)c1 (centres undefined) | ? | -5.0% | · | i | 3.1%
O=C(Nc1ccccc1)c1ccc2c(c1)CCN2S(=O)(=O)c1ccccc1 | ? | 0.0% | -16.3 | -10.0% | -8.7%
c1ccc(-c2nnc(NC3=NCCC3)o2)cc1 | ? | 11.3% | 4.0 | i | -32.0%
CCCCCn1c(=N)n(CC(O)COc2cccc(C)c2)c2ccccc21 (centres undefined) | 11.2µM* | ? | · | -51.5% | ·
COc1ccc(-n2c(-c3ccc(C)cc3)cc3c2CC(C)(C)CC3=O)cc1Cl | -14.7% | 0.0% | · | ? | ·
Nc1nc(SCc2ccccc2)c2ncn(Cc3ccccc3)c2n1 | 7.94µM* | -1.4% | · | -35.6% | 23.3%
